Results filed as inconclusive are left out. Activity calls are given as the source filed them. The calls were made as follows: active = hit-call score of the fitted dose curve at least 0.9, where 1 is the maximum; inconclusive = response in the unintended direction; inactive = score below 0.9.
Experiments:
[1] = TOX21_p53_BLA_p2_viability: Viability Assessment in the Tox21 HCT-116 p53 Agonism Beta-lactamase Assay, Phase 2 (AID 2283591);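 also: compound exposure lasted 16 h at 37 °C; actives lower the ATP signal meaning cytotoxicity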
Outline: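 Cytotoxicity readout: CellTiter-Glo ATP luminescence, 30 min at room temperature, after the beta-lactamase read. Cells were HCT116 exposed 16 h at 37C to compounds pin-transferred at 217-fold dilution from DMSO stocks.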

[2] = target: Cellular tumor antigen p53 (Homo sapiens) (UniProt P04637); assay: TOX21_p53_BLA_p2_ratio: Tox21 HCT-116 p53 Agonism Beta-lactamase Assay, Ratio, Phase 2 (AID 2283592)
Outline: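 Read-out is the blue/green (460/530 nm, 405 nm excitation) ratio after 2 h CCF4-AM loading, fitted as gain versus DMSO. Compounds, pinned at 217-fold dilution from DMSO stocks, stayed 16 h on HCT-116 beta-lactamase reporter cells seeded 5 h earlier.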

[3] = TOX21_p53_BLA_p3_viability: Viability Assessment in the Tox21 HCT-116 p53 Agonism Beta-lactamase Assay, Phase 3 (AID 2283593);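 also: cells exposed to compound for 16 h before reading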
Outline: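 Cellular ATP was quantified by CellTiter-Glo luminescence, read after 30 min at room temperature. Beforehand, HCT116 cells (4000/well) received compound 5 h post-seeding, 217-fold diluted from DMSO, then incubated 16 h at 37C.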

[4] = target: Cellular tumor antigen p53 (Homo sapiens) (UniProt P04637); assay: TOX21_p53_BLA_p3_ratio: Tox21 HCT-116 p53 Agonism Beta-lactamase Assay, Ratio, Phase 3 (AID 2283596)
Outline: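 Cells were seeded at 4000/well, rested 5 h at 37C, then dosed with DMSO compound solutions (217-fold dilution) for 16 h. CCF4-AM substrate was loaded for 2 h at room temperature, and the 460/530 nm emission ratio was fitted for gain of signal versus DMSO.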

[5] = target: Cellular tumor antigen p53 (Homo sapiens) (UniProt P04637); assay: TOX21_p53_BLA_p5_ratio: Tox21 HCT-116 p53 Agonism Beta-lactamase Assay, Ratio, Phase 5 (AID 2283599)
Outline: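 Beta-lactamase reporter ratio (blue 460 nm over green 530 nm, 405 nm excitation) after 2 h CCF4-AM loading, in HCT-116 cells exposed 16 h at 37 C to compounds pinned at 217-fold dilution. Increases relative to DMSO baseline scored.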

[6] = TOX21_p53_BLA_p5_viability: Viability Assessment in the Tox21 HCT-116 p53 Agonism Beta-lactamase Assay, Phase 5 (AID 2283600)
Outline: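 Viability came from CellTiter-Glo ATP luminescence, read after 30 min at room temperature. Before this, HCT-116 p53-bla cells (4000/well) had 16 hours of compound exposure at 37C, with DMSO stocks diluted 217-fold on transfer.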

[7] = target: Cellular tumor antigen p53 (Homo sapiens) (UniProt P04637); assay: TOX21_p53_BLA_p4_ratio: Tox21 HCT-116 p53 Agonism Beta-lactamase Assay, Ratio, Phase 4 (AID 2283601)
Outline: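 Signal is the blue/green (460nm/530nm) ratio of cleaved versus uncleaved CCF4-AM substrate, read after 2 h substrate loading. Cells were HCT116 carrying the p53-responsive beta-lactamase reporter, dosed 16 h at 37C, 5% CO2; CellTiter-Glo measured in parallel.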

[8] = TOX21_p53_BLA_p4_viability: Viability Assessment in the Tox21 HCT-116 p53 Agonism Beta-lactamase Assay, Phase 4 (AID 2283597);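 also: hits lower the luminescence signal meaning cytotoxicity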
Outline: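 Cytotoxicity as reduced cellular ATP (CellTiter-Glo luminescence, 30 min room temperature), measured in the same wells following the CCF4 FRET p53 reading. Human HCT-116 cells received compounds in DMSO (217-fold dilution) for 16 h.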

Measured: AC50

Sequence of Cellular tumor antigen p53 (Homo sapiens) (P04637 whole entry, looked up): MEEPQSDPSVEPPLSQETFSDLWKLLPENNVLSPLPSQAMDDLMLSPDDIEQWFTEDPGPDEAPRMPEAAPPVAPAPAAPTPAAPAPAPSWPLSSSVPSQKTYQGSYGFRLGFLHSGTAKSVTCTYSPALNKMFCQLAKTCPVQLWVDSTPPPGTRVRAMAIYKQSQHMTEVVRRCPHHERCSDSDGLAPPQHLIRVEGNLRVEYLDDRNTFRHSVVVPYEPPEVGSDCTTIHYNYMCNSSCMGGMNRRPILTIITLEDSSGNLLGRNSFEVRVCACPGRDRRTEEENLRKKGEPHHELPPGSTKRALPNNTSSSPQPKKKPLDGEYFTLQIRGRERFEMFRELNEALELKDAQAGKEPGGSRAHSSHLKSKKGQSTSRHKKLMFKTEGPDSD

Cc1ccccc1C#N
inactive: [1] | [2] | [3] | [4] | [5]

CCCn1cnc2c1c(=O)n(CCCCC(C)=O)c(=O)n2C
not listed: [7] | [8]
inactive: all other assays above

CC1CN(c2ccccc2)NC1=O (stereo not given)
not listed: [8]
inactive: all other assays above

CCN(CC)c1ccc(N)cc1
active: [2] 31.2 µM | [4] 69.7 µM | [7] 73.4 µM
not listed: [8]
inactive: all other assays above

CC=C1[C@H]2C=C(C)C[C@]1(N)c1ccc(=O)[nH]c1C2
not listed: [7] | [8]
inactive: all other assays above

NCCc1cnc[nH]1
not listed: [8]
inactive: all other assays above

C[C@@H](O)[C@H]1C(=O)N2C(C(=O)[O-])=C(SC3Cn4cnc[n+]4C3)[C@H](C)[C@H]12 (stereo not given in full)
not listed: [7] | [8]
inactive: all other assays above

COc1cc(Cc2cnc(N)nc2N)cc(OC)c1OC
not listed: [7] | [8]
inactive: all other assays above

CCCNC(C)C(=O)Nc1ccccc1C (stereo not given)
inactive: [1] | [2] | [3] | [4] | [5]

OCC(CBr)(CBr)CBr
not listed: [5] | [6]
inactive: all other assays above

NC(=O)c1ccc([N+](=O)[O-])cc1
not listed: [7] | [8]
inactive: all other assays above

C1CCC(C(CC2CCCCN2)C2CCCCC2)CC1 (stereo not given)
active: [1] 18.2 µM | [2] 26.5 µM | [3] 33.3 µM | [4] 43.1 µM | [5] 43.7 µM | [6] 34 µM | [7] 20.5 µM

Clc1ccc2cc3ccccc3cc2c1
not listed: [7] | [8]
inactive: all other assays above

C=CC(=O)O
not listed: [8]
inactive: all other assays above

CCCCCCCCCCCCCCCCCC(=O)[O][Al]
not listed: [8]
inactive: all other assays above

CCCCCCCCCCCCCCNCCO
not listed: [7] | [8]
inactive: all other assays above
